Test in all cases: glycan array binding signal (z-score within array); higher = stronger binding
Common to all, as to details: glycan notation: IUPAC condensed, linker removed

Assay [1] deals with Neu5Ac(a2-3)Gal(b1-3)GalNAc(b1-4)[Neu5Ac(a2-3)]Gal(b1-4)Glc. Put shortly: (§1)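 Negative Z-scores can be read as non-binding. The Z-score is calculated within each array and then averaged across arrays of one protein sequence at different concentrations or buffers and across linkers. Arrays, 3228 in all, were curated from the Consortium for Functional Glycomics database and kept only where the protein sequence was available.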

Assay [2] concerns Neu5Ac(a2-3)Gal(b1-3)GalNAc(b1-4)[Neu5Ac(a2-8)Neu5Ac(a2-3)]Gal(b1-4)Glc. The method in brief:
as §1

Assay [3] concerns Neu5Ac(a2-3)Gal(b1-3)GlcNAc(b1-2)Man(a1-3)[GlcNAc(b1-4)][Neu5Ac(a2-3)Gal(b1-3)GlcNAc(b1-2)Man(a1-6)]Man(b1-4)GlcNAc(b1-4)GlcNAc. Put shortly:
as §1

In assay [4] the test system is Man(a1-2)Man(a1-3)[Man(a1-2)Man(a1-6)]Man. The method in brief: as §1
A further assay concerns Man(b1-4)GlcNAc. Put shortly:
as §1

A further assay deals with MurNAc(b1-4)GlcNAc. Put shortly: as §1
Assay [5] concerns Man(a1-2)Man(a1-2)Man(a1-3)Man. Put shortly: as §1
The subject of assay [6] is Man(a1-2)Man(a1-2)Man(a1-6)[Man(a1-3)]Man. Put shortly:
as §1

A further assay deals with Man(a1-2)Man(a1-3)Man. The method in brief: as §1
Assay [7] relates to Man(a1-2)Man(a1-3)[Man(a1-2)Man(a1-6)]Man(a1-6)[Man(a1-2)Man(a1-2)Man(a1-3)]Man(b1-4)GlcNAc(b1-4)GlcNAc. Put shortly: as §1
The subject of assay [8] is Man(a1-2)Man(a1-3)[Man(a1-2)Man(a1-6)]Man(a1-6)[Man(a1-2)Man(a1-2)Man(a1-3)]Man. The method in brief: as §1
Assay [9] has as its system Man(a1-2)Man(a1-3)[Man(a1-6)]Man(a1-6)[Man(a1-2)Man(a1-3)]Man(b1-4)GlcNAc(b1-4)GlcNAc. The method in brief: as §1
The test system of assay [10] is Man(a1-2)Man(a1-6)[Man(a1-3)]Man(a1-6)[Man(a1-2)Man(a1-2)Man(a1-3)]Man(b1-4)GlcNAc(b1-4)GlcNAc. Put shortly:
as §1

Assay [11] relates to Man(a1-2)Man(a1-6)[Man(a1-3)]Man(a1-6)[Man(a1-2)Man(a1-2)Man(a1-3)]Man. Put shortly: as §1
The test system of assay [12] is Man(a1-3)[Man(a1-6)]Man(a1-6)[Man(a1-2)Man(a1-3)]Man(b1-4)GlcNAc(b1-4)GlcNAc. Put shortly: as §1
The test system of assay [13] is Neu5Ac(a2-3)Gal(b1-3)GlcNAc(b1-3)Gal(b1-3)GlcNAc. The method in brief: as §1
Assay [14] relates to Neu5Ac(a2-3)Gal(b1-3)GalNAc. The method in brief:
as §1

The next assay relates to Man(a1-3)[Man(a1-6)]Man. The method in brief:
as §1

A further assay concerns Kdn(a2-3)Gal(b1-4)GlcNAc. The method in brief:
as §1

Assay [15] concerns Man(a1-3)[Man(a1-6)]Man(b1-4)GlcNAc(b1-4)[Fuc(a1-6)]GlcNAc. Put shortly: as §1

Shown is part of a subset that was picked to be rich in the strongest signals.

For the substance “AgI/II Vhelical-GFP (Streptococcus mutans)”, the “glycan array binding signal (z-score)” value was 0.244 in [1], -0.256 in assay [2] and 1.2 in assay [3].
Regarding LcI (Legionella pneumophila), the “glycan array binding signal (z-score)” value in assay [4] was -0.584; with Man(b1-4)GlcNAc, 0.079; in the assay with MurNAc(b1-4)GlcNAc, 0.332; in assay [3], -0.429.
With Actinohivin (Actinomycete K97), the “glycan array binding signal (z-score)” value amounted to 3.74 in assay [5]; 16.1 in assay [6]; 1.82 in the assay on Man(a1-2)Man(a1-3)Man; 3.83 in assay [7]; 12.4 in assay [8]; 1.78 in assay [4]. For the same substance, the figures for the “glycan array binding signal (z-score)” value in [9], in assay [10] and in [11] were 3.51, 6.4 and 8.54, respectively.
Regarding AgI/IIC123-GFP (Streptococcus mutans), the “glycan array binding signal (z-score)” value in assay [5] is -0.465; in assay [4], 0.368; in assay [12] it was -0.159; in [3], -0.265; in assay [13], -0.456.
“SpGH101 (Streptococcus pneumoniae), Q8DR60”: the “glycan array binding signal (z-score)” value with Man(a1-2)Man(a1-3)Man was -0.182; in [7] it was -0.2.
In the case of GspB (Streptococcus gordonii), Q939N5, in assay [14], the “glycan array binding signal (z-score)” value turned out to be 4.52.
With Wza (Escherichia coli), P0A930, the “glycan array binding signal (z-score)” value in assay [5] was 2.8; in assay [12], 0.776; in the assay on Man(a1-3)[Man(a1-6)]Man, 1.81.
For the substance “SiiE (Salmonella typhimurium), A0A0H3NVH0”, the results for the “glycan array binding signal (z-score)” value (in the assay with Kdn(a2-3)Gal(b1-4)GlcNAc; in [10]) were 2.58 and -0.297, respectively.
As to Epa22, the “glycan array binding signal (z-score)” value in assay [15] is -0.324.
Turning to BambL (Burhholderia ambifaria), Q0B4G1, in the assay with Man(a1-2)Man(a1-3)Man, the “glycan array binding signal (z-score)” value is -0.316.

(Values after the supplement of paper PMC8728848.)
